Measured values reported in PubChem BioAssay.
Active and inactive are the calls of the source.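 Rule for the calls: active = compounds killing one labelled cell type while sparing the other, by normalised counts and ratio limits, not self-fluorescent; inactive = the rest.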

Experiment: differential killing of epithelial or mesenchymal cells, primary screen, imaging, PC-3E GFP, TEM4-18 mCherry, co-culture (AID 1345086);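 note: cells exposed to compound for 72 h before imaging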;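 for red/green cell ratio (normalised): normalised mesenchymal count divided by normalised epithelial count so high means epithelial killing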
Conditions: imaging cell counts, at 1 µM; for red/green cell ratio (normalised): actives lie on both sides, counts scaled to control wells, 1 = unselective
[1] = measured here: epithelial PC-3E GFP cell survival
[2] = measured here: mesenchymal TEM4-18 mCherry cell survival

| SMILES | red/green cell ratio (normalised) | normalised cell number [1] | normalised cell number [2] |
| --- | --- | --- | --- |
| COC1=C(O)C(=O)c2c(cc3oc(C(C)=O)c(O)c3c2O)C1=O | 1.19 (inactive) | 0.94 | 1.12 |
| COc1ccc2oc(-c3ccccc3OC)cc(=O)c2c1 | 0.85 (inactive) | 1.16 | 0.98 |
| COC1C(O)C(O)C(O)[C@@H](O)C1O (stereo partly drawn) | 1.11 (inactive) | 0.95 | 1.05 |
| CC(=O)O[C@H]1CC2CCC3C(CC[C@@]4(C)C3C[C@H]([N+]3(C)CCCCC3)[C@@H]4OC(C)=O)[C@@]2(C)C[C@@H]1[N+]1(C)CCCCC1 (stereo partly drawn) | 0.99 (inactive) | 0.95 | 0.94 |
| CC(CCC(=O)O)[C@H]1CCC2C3CC[C@@H]4C[C@H](O)CC[C@]4(C)C3C[C@H](O)[C@@]21C (stereo partly drawn) | 1.05 (inactive) | 0.86 | 0.91 |
| COc1cc(OC)c2c(c1)OC(c1ccccc1)CC2=O (stereo not drawn) | 1.1 (inactive) | 0.99 | 1.08 |
| CC(CCC(=O)O)[C@H]1CCC2C3CC[C@@H]4CCCC[C@]4(C)C3CC[C@@]21C (stereo partly drawn) | 0.93 (inactive) | 1.12 | 1.04 |
| C=CCOC(=O)N1C(=O)O[C@H]2C(OC(C)=O)C(COC(C)=O)O[C@H](Sc3ccc(C)cc3)[C@H]21 (stereo partly drawn) | 0.89 (inactive) | 1.08 | 0.97 |
| O=C(O)c1ccc(-c2ccccc2)cc1 | 0.96 (inactive) | 1.01 | 0.97 |
| COc1cc(C(=O)O)cc(OC)c1O | 1.08 (inactive) | 1 | 1.07 |
| C=C1OC(=O)C23C(O)C(=O)CC(OC12)C3C (stereo not drawn) | 0.89 (inactive) | 1.19 | 1.06 |
| NCCC[C@H](N)CC(=O)NC1CNC(=O)[C@H]([C@H]2C[C@H](O)N=C(N)N2)NC(=O)/C(=C/NC(N)=O)NC(=O)[C@H](CO)NC(=O)[C@H](CO)NC1=O (stereo partly drawn) | 0.82 (inactive) | 1.24 | 1.02 |
| O=C(O)c1c(Cl)nc(Cl)c2ccccc12 | 1.02 (inactive) | 0.97 | 0.99 |
| c1ccc(OCC2CCNC2)cc1 (stereo not drawn) | 0.83 (inactive) | 1.17 | 0.97 |
| NCC1O[C@@H](OC2C(N)C[C@@H](N)C(OC3OC(CO)[C@@H](O)C(N)[C@H]3O)[C@H]2O)C(O)CC1O (stereo partly drawn) | 1.05 (inactive) | 1.04 | 1.09 |
| C=C1CC[C@@]2(C)[C@H](C)CC[C@H](O)[C@@]2(CCC=C(C)C)[C@@H]1Cc1c[nH]c2ccccc12 | 0.97 (inactive) | 0.88 | 0.85 |
| CC(=O)O[C@@H]1C[C@@]2(C)C(CC[C@@H]2C(C)=O)C2CCC3=CC(=O)CC[C@]3(C)C21 (stereo partly drawn) | 1.08 (inactive) | 0.87 | 0.94 |
| CO[C@H]1OC(COCc2ccccc2)C(O)[C@@H]2OC(=O)N[C@H]12 (stereo partly drawn) | 1.08 (inactive) | 0.88 | 0.95 |
| C=C1OC(=O)c2c(OC)cc(OC)c(C)c2C1C (stereo not drawn) | 1 (inactive) | 0.98 | 0.98 |

| SMILES | red/green cell ratio (normalised) | normalised cell number [1] | normalised cell number [2] |
| --- | --- | --- | --- |
| CC(C)CCCC(C)C1CCC2C3CC[C@H]4CCCC[C@]4(C)C3CC[C@]12C (stereo partly drawn) | 0.9 (inactive) | 1.1 | 0.99 |
| CC(C)(c1ccc(O)cc1)c1ccc(O)cc1 | 0.93 (inactive) | 1.17 | 1.09 |
| OCCN1C[C@H](O)[C@@H](O)C(O)C1CO (stereo partly drawn) | 1.19 (inactive) | 1.01 | 1.21 |
| CC(C)CCCC(C)C1CCC2C3CC[C@H]4C[C@@H](O)CC[C@]4(C)C3CC[C@]12C (stereo partly drawn) | 1.05 (inactive) | 1.04 | 1.1 |
| CCCCCCCCCCCC[C@H](C(=O)O)[C@@H](C)C(=O)O | 1.15 (inactive) | 0.84 | 0.97 |
| O=C1C=CC2(Oc3cccc4cccc(c34)O2)[C@H]2[C@H]1[C@@H](O)C=C[C@H]2O | 0.98 (inactive) | 1.06 | 1.04 |
| COC(=O)C1O[C@H](OCc2ccccc2)[C@@H](OC(=O)c2ccccc2)[C@@H](OC(=O)c2ccccc2)C1O (stereo partly drawn) | 1.02 (inactive) | 1.18 | 1.2 |
| COC(=O)C[C@@H]1C2(C)C(=O)[C@@H](CC3=C4CC(O)O[C@@H](c5ccoc5)[C@]4(C)CCC32)[C@H](O)C1(C)C (stereo partly drawn) | 1.16 (inactive) | 0.99 | 1.14 |
| C=C1C(=O)OC(C(=O)O)C1(O)CCCCCCCCC (stereo not drawn) | 0.96 (inactive) | 1.02 | 0.98 |
| C=C1C[C@]23C[C@@]1(O)CC[C@H]2[C@@]12C=C[C@H](O)[C@](C)(C(=O)O1)[C@H]2[C@@H]3C(=O)O | 1.1 (inactive) | 0.93 | 1.02 |
| COc1c(N2CC[C@@H](CN)C2)c(F)cc2c(=O)c(C(=O)O)cn(CCCCN3C(=O)c4ccccc4C3=O)c12 | 1 (inactive) | 1.09 | 1.09 |
| COC(=O)CCC(C)C1CCC2C3CC[C@@H]4C[C@H](O)CC[C@]4(C)C3C[C@H](O)[C@]12C (stereo partly drawn) | 0.9 (inactive) | 1.05 | 0.94 |
| CC(=O)OC1CCC2(C)C3CC(=O)C4(C)C(CC5OC6(CCC(C)CO6)[C@@H](C)C54)C3CC[C@H]2C1 (stereo partly drawn) | 0.89 (inactive) | 1.05 | 0.93 |
| COc1cc(O)c2c(c1C)C(C(C)=O)COC2=O (stereo not drawn) | 0.88 (inactive) | 0.32 | 0.28 |
| C=C1C/C=C(\C)CC[C@@H]2[C@@H]1CC2(C)C | 1.09 (inactive) | 0.98 | 1.07 |
| C=C[C@](C)(O)CC[C@@H]1[C@@]2(C)CCCC(C)(C)[C@@H]2CC[C@]1(C)O | 1.05 (inactive) | 1.16 | 1.21 |
| Cc1cn(CC(=O)O)c(=O)[nH]c1=O | 0.86 (inactive) | 1.15 | 0.99 |
| C=CC(C)(C)c1cc(O)ccc1OC1OC(CO)C(O)C(O)C1O (stereo not drawn) | 1.01 (inactive) | 0.93 | 0.94 |
| CC[C@@H](C)CC(=O)N1C(=S)O[C@@H]2Cc3ccccc3[C@@H]21 | 0.94 (inactive) | 1.12 | 1.05 |

| SMILES | red/green cell ratio (normalised) | normalised cell number [1] | normalised cell number [2] |
| --- | --- | --- | --- |
| C=C/C(C)=C\CC1[C@](C)(O)CC[C@H]2C(C)(C)CCC[C@]12C (stereo partly drawn) | 1.09 (inactive) | 1.11 | 1.2 |
| O=C(O)CNc1ccc(Cl)cc1[N+](=O)[O-] | 1.05 (inactive) | 1.11 | 1.17 |
| CC(CCC(=O)O)[C@H]1CCC2C3C(C[C@H](O)[C@@]21C)[C@@]1(C)CC[C@@H](O)C[C@H]1C[C@H]3O (stereo partly drawn) | 0.97 (inactive) | 1.01 | 0.98 |
| C[C@H](Cc1cc(O)cc(O)c1C(=O)O[C@H](C)CC(=O)O[C@H](C)Cc1cc(O)cc(O)c1C(=O)O[C@H](C)CC1Cc2cc(O)cc(O)c2C(=O)O1)OC(=O)C[C@@H](C)O (stereo partly drawn) | 0.98 (inactive) | 0.85 | 0.83 |
| C[C@H](O)CCc1ccc(C(=O)O)nc1 | 0.97 (inactive) | 1.16 | 1.13 |
| CCCc1ccc(C(=O)O)nc1 | 0.84 (inactive) | 1.18 | 0.99 |
| COc1c(F)c(F)cc2c(=O)c(C(=O)NO)cn(C3CC3)c12 | 1.08 (inactive) | 0.97 | 1.04 |
| CC(=O)O[C@H]1C[C@@H](OC(C)=O)C(C)(C)C2C[C@@H](OC(C)=O)[C@]3(C)C(CC[C@@]4(C)[C@H](c5ccoc5)OC(=O)[C@H]5O[C@]543)[C@]21C (stereo partly drawn) | 1.1 (inactive) | 0.93 | 1.02 |
| COC(=O)C1O[C@H](OCc2ccccc2)[C@@H](OC(C)=O)[C@@H](OC(C)=O)C1OC(C)=O (stereo partly drawn) | 0.86 (inactive) | 1.31 | 1.13 |
| COC(=O)C[C@H]1C(C)(C)C(=O)[C@@H]2CC3=C4CC(=O)O[C@@H](c5ccoc5)[C@]4(C)CCC3C1(C)C2=O (stereo partly drawn) | 1.01 (inactive) | 0.78 | 0.78 |
| CC(C)[C@@H]1CC[C@@H](C)C[C@H]1OC(=O)c1ccccc1 | 1.07 (inactive) | 0.9 | 0.97 |
| C[C@@H]1CC[C@@]23CCC4(C)[C@@](C=CC5[C@@]6(C)CCC(=O)C(C)(C)C6CC[C@]54C)(OC2=O)C3[C@H]1C (stereo partly drawn) | 1.03 (inactive) | 0.95 | 0.98 |
| CO[C@H]1CC(O[C@@H]2/C(C)=C/C[C@@H]3C[C@@H](C[C@]4(CC[C@H](C)[C@@H](C5CCCCC5)O4)O3)OC(=O)[C@@H]3C=C(C)/C(=N/O)C4OC/C(=C\C=C\[C@@H]2C)[C@]43O)O[C@@H](C)C1O (stereo partly drawn) | 1.11 (inactive) | 1.23 | 1.36 |
| O=C(O)C1CC(C2CCCCN2)CN2CCCCC12 (stereo not drawn) | 1.06 (inactive) | 0.95 | 1 |
| CCC1OC(=O)[C@H](C)C(=O)[C@H](C)[C@@H](OC2O[C@H](C)C[C@H](N(C)C)[C@H]2O)[C@](C)(OC)C[C@@H](C)C(=O)[C@H](C)[C@H]2N(CCCCn3cnc(-c4cccnc4)c3)C(=O)O[C@@]12C (stereo partly drawn) | 1.16 (inactive) | 1.06 | 1.23 |
| C[C@H]1[C@H](C)CC[C@]2(C(=O)O)CC[C@]3(C)C(=CCC4[C@@]5(C)C[C@@H](O)[C@H](O)[C@@](C)(CO)C5[C@H](O)C[C@]43C)[C@H]12 (stereo partly drawn) | 1.27 (inactive) | 0.92 | 1.17 |
| CC[C@H](C)/C=C/C1=CC2=C(Cl)C(=O)[C@@]3(C)OC(=O)C(C(=O)[C@@H](C)[C@@H](C)O)=C3C2=CO1 | 0.99 (inactive) | 0.92 | 0.91 |
| C=C1OC(=O)[C@]2([C@H](C)C=C[C@H](O)[C@@H]2O)[C@@H]1O | 0.98 (inactive) | 1 | 0.99 |
